The campaign covered roughly 13,000 compounds. About 3,200 (25%) showed an effect of 50% or more. The list shows a part of the results.

The experiment deals with P. falciparum stage V gametocytes. Also on record: BacTiter-Glo ATP luminescence viability of purified stage V gametocytes in 384-well plates, per cent inhibition versus DMSO. The settings on record: 48 h, 5 µM; inhibitor.
As for `Oc1ccc(Nc2nc(NCc3ccco3)c3ccccc3n2)cc1` [TCMDC-124015], the “% Inhibition” value is -74.78%. The value for `CCCCCC(=O)N1CCOC(CCN2CCc3c(c4ccccc4n3C)C2)(c2ccc(Cl)c(Cl)c2)C1` (stereo not shown) [TCMDC-135564] was -20.19%; that for `COCCN(C(=O)Cc1cccs1)C(C(=O)NCc1ccc(OC)cc1)c1ccc(C(C)C)cc1` (stereo not shown) [TCMDC-125625] was -2.779%. The value for `O=C(Nc1ccc(Oc2ccccc2)cc1)NC1CCC(CN2CCC(c3c[nH]c4ccccc34)CC2)CC1` (stereo not shown) [TCMDC-140186] was 102.3%; that for `CN(C)c1cc(C(=O)N[C@@H](Cc2ccccc2)[C@H](O)CNC2CCCCC2)cc2[nH]ccc12` [TCMDC-136317] was -94.17%. The value for `CC[C@H]1CN2CC[C@@H]1C[C@H]2[C@H](O)c1ccnc2ccc(Cl)cc12` [TCMDC-141353] was -5.728%; that for `Oc1ccc2ccccc2c1CNCCC1CCCCC1` [TCMDC-137605] was -1.678%. Take `Cc1cccc2nc(-c3ccc(-c4ccc(NC(=O)Nc5ccsc5)cc4)s3)[nH]c12` [TCMDC-133209]: the “% Inhibition” value is given as -24.83%.

Take `CC(C)(C)CNCC(C)(C)c1nc(-c2ccc(Cl)c(O)c2)c(-c2ccncc2)[nH]1` [TCMDC-140549]: the “% Inhibition” value is given as -40.13%.

Turning to `Cc1ccccc1-c1nc2c(CN3CCC(O)(c4ccccc4)CC3)c(O)ccc2[nH]1` [TCMDC-136533], the “% Inhibition” value worked out at 40.24%. The value for `COc1ccc(Cc2cccc(C(C(=O)NCc3cc(Cl)cc(Cl)c3)N3CCN(C)CC3)c2)cc1` (stereo not shown) [TCMDC-135619] was 76.97%; that for `c1cc(C2=NC3CCCCC3N2)ccc1OCCCCCOc1ccc(C2=NC3CCCCC3N2)cc1` (stereo not drawn) [TCMDC-137802] was 132.6%; that for `CC[C@H](C)CNC(=O)c1cncc(-c2ccc(CN(C)C3CCN(C)CC3)cc2)c1` [TCMDC-134233] was 22.49%.

For the compound `CN(C)CCN(C)Cc1ccc(-c2ccc3c(Nc4ccc(Oc5ccccc5)cc4)ccnc3c2)o1` [TCMDC-138400], the “% Inhibition” value was 100.2%. The value for `NCc1ccc(CNCc2cccc(-c3cccc(-c4nc5ccccc5[nH]4)c3)c2)cc1` [TCMDC-132817] was 74.49%; that for `N#Cc1ccc2c(c1)CN(CCC1CCC(NC(=O)c3cc4ccccc4cc3N)CC1)CC2` (stereo not shown) [TCMDC-139164] was 18.76%; that for `CS(=O)(=O)c1ccc(CCNCc2ccc(-c3ccc(CNC4Cc5ccccc5C4)cc3)nc2)cc1` [TCMDC-141615] was 5.211%. The value for `COc1ccc(O)c(Cc2cnc3nc(N)[nH]c(=O)c3c2C)c1` [TCMDC-137766] was -34.15%; that for `O=S(=O)(c1ccc(Cl)cc1Cl)N1CCCCC(c2ccc(C(F)(F)F)cc2)=N1` [TCMDC-134536] was 0.9055%; that for `O=C(c1cc(C(=O)Nc2ccccc2)c(=O)n(-c2ccccc2)c1)c1cc(Cl)ccc1O` [TCMDC-124511] was 30.05%. The value for `COc1cc2nc(Nc3ccc(Oc4ccccc4)cc3)nc(Nc3ccc(Oc4ccccc4)cc3)c2cc1OC` [TCMDC-138238] was -17.62%; that for `O=C(Nc1cccnc1)c1cc(-c2cccnc2)nc2ccc(Cl)cc12` [TCMDC-124361] was -11.56%. Regarding `COc1ccc(CNc2nccc3ccc(-c4ccc(N)nc4)cc23)cc1` [TCMDC-133418], the “% Inhibition” value is on record as 62.64%. The value for `CC(=O)Nc1cccc(CNc2cc(C)nc(Nc3ccc(C)cc3)n2)c1` [TCMDC-133461] was 27.64%.

Regarding `CC(=O)Nc1ccc(S(=O)(=O)N(Cc2cccc(Oc3ccccc3)c2)C2CCN(C/C=C(\C)CCC=C(C)C)CC2)cc1` [TCMDC-139619], the “% Inhibition” value was 47.01%. The value for `COc1ccc(CNCc2cccc(-c3ccc(-c4nc5c(C)cccc5[nH]4)cc3)c2)cc1` [TCMDC-132726] was -14.09%; that for `CC(C)c1cn2c3c(cc(C(=O)N[C@@H](Cc4ccccc4)[C@H](O)CNC4CCOCC4)cc13)N(C)S(=O)(=O)CC2` [TCMDC-135535] was 2.441%; that for `Cc1nn(-c2cccc(C(F)(F)F)c2)c2sc(C(=O)NC3CCN(C(C)C)CC3)cc12` [TCMDC-125005] was 65.55%. The value for `O=C(NCCc1ccc(Cl)c(Cl)c1)[C@@H]1CCCN1C(=O)c1ccc(O)c(-c2cccc(C(F)(F)F)c2)c1` [TCMDC-140822] was 3.039%; that for `O=C1Nc2cccc3c2C1(CCCCN1CCC(c2c(-c4ccc(F)cc4)[nH]c4ccccc24)CC1)CCC3` (stereo not drawn) [TCMDC-140656] was 74.07%; that for `O=C(/C=C/c1c[nH]c2ccccc12)NCCCCCN1CCC(c2c[nH]c3ccccc23)CC1` [TCMDC-139207] was -19.56%.

Turning to `CN1C(=O)OC[C@@H]1Cc1ccc2[nH]cc(C3=CCN(Cc4ccccc4)CC3)c2c1` [TCMDC-137790], the “% Inhibition” value was 15.2%. In the case of `Cc1cc(NC(=O)NCCN2CCC(NS(=O)(=O)c3ccc(Br)cc3)C2)c2ccccc2n1` (stereo not shown) [TCMDC-136139], the “% Inhibition” value is given as 5.798%. The value for `Cc1ccc(NS(=O)(=O)c2ccc(C(C)N3CCC(N4CCCCC4)CC3)cc2)cc1C` (stereo not shown) [TCMDC-133540] was 11.79%. Take `FC(F)(F)c1ccc2nc(-c3ccc(-c4cccc(CN5CCN(c6ccncc6)CC5)c4)cc3)[nH]c2c1` [TCMDC-132916]: the “% Inhibition” value is listed as 2.402%. With `O=C1OC2(CN1CC1CCN(Cc3ccc(O)cc3Cl)C1)c1ccccc1-c1ccccc12` (stereo not shown) [TCMDC-136313], the “% Inhibition” value turned out to be 14.23%. The value for `Cc1[nH]c2ccccc2c1C1CCN(CCCCNC(=O)c2ccc(-c3ccc(C#N)cc3)cc2)CC1` [TCMDC-138808] was 60.39%; that for `CC(C)CNCc1cccc(-c2cccc(CN(CCCN3CCN(C)CC3)C(=O)NC3CCCCC3)c2)c1` [TCMDC-140633] was 106.9%.

For `CC1(C)[C@H]2CC[C@@H](CNc3nc(NCCc4cnc[nH]4)nc(NCc4cc(F)ccc4F)n3)[C@@H]1C2` [TCMDC-139317], the “% Inhibition” value worked out at -2.684%. The value for `COc1ccccc1-c1csc(C(=O)NCC2CCN(Cc3ccc(C(C)(C)C)cc3)C2)c1` (stereo not drawn) [TCMDC-134511] was -88.72%; that for `COc1ccc(-c2cccc(NC(=O)c3ccc(C#N)cc3)c2)cc1CN1CCN(C)CC1` [TCMDC-132612] was -15.47%; that for `C=CCc1cc(Cc2cnc(N)nc2N)cc(CCC)c1OC` [TCMDC-138039] was 23.16%. The value for `CC(=O)c1ccc(-c2ccccc2)s1` [TCMDC-123882] was -10.02%.

As a reminder, the % Inhibition is the change of the read-out against control, counted positive when it falls.

Source of the values: publication PMC4552634, “A New Set of Chemical Starting Points with Plasmodium falciparum Transmission-Blocking Potential for Antimalarial Drug Discovery” (PLoS ONE, 2015).
